# According to PubChem BioAssay (NCATS):
# “And” between values parts separate entries of the source, which are not always exact repeats. Equal entries are not always repeated. Records with an inconclusive call do not appear. Where a call stands in place of a potency, no number is given. The source made the active and inactive calls. Unless noted, the call rests on the fitted dose curve; in most records, active means well fitted curve in the direction sought with a large enough effect; inconclusive means small, poorly fitted or top-dose-only effect, or another doubt; inactive means no such curve, though single readings can be large; an effect the other way counts as inactive or inconclusive.
# Legend:
# [1] = target: Luciferin 4-monooxygenase (Photinus pyralis) (UniProt P08659); test: Biochemical firefly luciferase enzyme assay for NPC (AID 624030);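 further: purified P. pyralis luciferase at 10 nM with luciferin and ATP substrate; nearly all actives have a fitted effect of over 70% in size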
# Method in brief: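 Counter-screen for direct inhibition of the luciferase enzyme by approved-drug library compounds, run at 10 nM enzyme in 50 mM Tris acetate (final). Luminescence was read within 5 min of enzyme-buffer addition and normalized to PTC124 versus DMSO (0%).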
# [2] = qHTS assay for small molecule agonists of the antioxidant response element (ARE) signaling pathway (AID 651741; active means well fitted activation curve with a large enough effect in the signal ratio; the % refers to the signal ratio; further: potency means the concentration at half of the fitted maximal effect)
# Method in brief: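 Reporter: beta-lactamase under ARE, stably in HepG2. Exposure: 16 h, 37 C, compounds delivered in DMSO by pin tool after 5 h cell preincubation. Readout: FRET substrate fluorescence after 2 h at RT.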
# [3] = qHTS assay for small molecule activators of the p53 signaling pathway (AID 651743; active means well fitted activation curve with a large enough effect in the signal ratio, not every such curve was filed as active; the % refers to the signal ratio); details: HCT-116 p53RE-bla, beta-lactamase FRET ratio, 16 h; activation: stronger effect = higher value
# Method in brief: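 Agonist-mode quantitative HTS in HCT-116 cells carrying a p53-response-element beta-lactamase reporter; 16 h compound treatment at 37 C, then FRET substrate loading for 2 h at room temperature and fluorescence read.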
# [4] = qHTS assay for small molecule activators of the nuclear factor-kappa B (NF-kB) signaling pathway (AID 651749; active means well fitted activation curve with a large enough effect in the signal ratio; the % refers to the signal ratio); details: NF-kB-bla ME-180 cells, beta-lactamase FRET ratio, 16 h; stronger effect = higher value
# Method in brief: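 Human ME-180 cervical cells with an NF-kB-bla construct; compounds added via 23 nL pin transfer, DMSO as vehicle; incubation 16 hr. Reporter activity measured by FRET disruption.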
# [5] = target: Glutaminase kidney isoform, mitochondrial (Homo sapiens) (UniProt O94925); test: qHTS for Inhibitors of Glutaminase (GLS): LOPAC Validation (AID 624146); further: nearly all actives have a fitted effect of over 60% in size; further: potency means the concentration at half of the fitted maximal effect
# Method in brief: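 hKGA in 45 mM KH2PO4 (pH 8.2), 0.02% Tween-20 with compound, then 1mM L-Glutamine (stock as added) plus glutamate oxidase/HRP/Amplex red coupling mix. Fluorescence read initially and after 30 min at RT; signal change reflects glutamate formation.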
# [6] = qHTS of Trypanosoma Brucei Inhibitors: LOPAC Validation (AID 624147)
# Method in brief: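 Activity of T. brucei pyruvate kinase was followed by Kinase-Glo Plus luminescence after the enzyme reacted 45 min at room temperature with 130 uM ADP (final) and substrate. Test compounds were added before ADP at multiple concentrations.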
# [7] = target: Glucagon-like peptide 1 receptor (Homo sapiens) (UniProt P43220); test: qHTS of GLP-1 Receptor Agonists: LOPAC Validation (AID 624148);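 further: higher luminescence signal means agonism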
# Method in brief: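 HEK293 cells stably co-expressing a cAMP-responsive luciferase reporter and a hypersensitive GLP-1R were plated 12 h at 37 °C and exposed to compounds for 4-6 hr at 37 °C, 5% CO2. Luminescence was read 12 min after adding detection reagent.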
# [8] = qHTS of Nrf2 Activators: LOPAC Validation (AID 624149)
# Method in brief: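 Luciferase signal from ARE activation, read with Steady-Glo after 30 min at room temperature. Compounds were pin-transferred onto AREc32_Fluc cells (1000/well, OPTI-MEM/5% FBS, seeded overnight) and left 24 hr at 37 deg C.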
# [9] = HTS Assay for Allosteric Antagonists of the Human D2 Dopamine Receptor: Hit Validation in HTRF (AID 624455); further: potency means the concentration at half of the fitted maximal effect;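 further: stable D1 dopamine receptor cell line scored for blocking the D1 response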
# Method in brief: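 Inhibition of the D1-mediated response was measured by HTRF. Cells used were a line stably expressing the D1 dopamine receptor.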
# [10] = Cytotoxicity counterscreen for NFkB agonists and antagonists (AID 624476);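 further: potency means the concentration at half of the fitted maximal effect; cells exposed to compound for 48 hours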
# [11] = Cell Proliferation Assay against the TMD8 Cell Line (AID 651645); details: TMD8 DLBCL cell line proliferation/viability; at 46.1 µM (top of the series) unless noted;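 further: cells exposed to compound for 48 h before reading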
# Method in brief: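 Viability by CellTiter-Glo after 48 h compound exposure of 500 log-phase TMD8 cells per well (RPMI, 5% FBS). Percent activity scaled between DMSO (100%) and 9.2 uM final bortezomib (0%).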
# [12] = Cell Proliferation Assay against the HBL1 Cell Line (AID 651646); details: HBL1 DLBCL cells; at 46.1 µM (top of the series) unless noted;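 further: cells exposed to compound for 48 h before reading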
# Method in brief: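 After a 48 h incubation of 500 HBL1 cells/well in phenol red-free RPMI plus 5% FBS, relative luciferase units from CellTiter-Glo gave percent activity against DMSO and 9.2 uM bortezomib (final) controls.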
# [13] = Cell Proliferation Assay against the TMD8 Cell Line (Caspase readout at 8 hrs) (AID 651713); further: potency means the concentration at half of the fitted maximal effect
# Method in brief: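 Apoptosis read-out: Caspase-Glo luminescence after 8 h compound exposure of TMD8 lymphoma cells at 37C, 5% CO2. Signals were normalized as percent activity between DMSO and bortezomib (9.2 uM final) controls.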
# Sequence of Luciferin 4-monooxygenase (Photinus pyralis) (P08659 whole entry, looked up): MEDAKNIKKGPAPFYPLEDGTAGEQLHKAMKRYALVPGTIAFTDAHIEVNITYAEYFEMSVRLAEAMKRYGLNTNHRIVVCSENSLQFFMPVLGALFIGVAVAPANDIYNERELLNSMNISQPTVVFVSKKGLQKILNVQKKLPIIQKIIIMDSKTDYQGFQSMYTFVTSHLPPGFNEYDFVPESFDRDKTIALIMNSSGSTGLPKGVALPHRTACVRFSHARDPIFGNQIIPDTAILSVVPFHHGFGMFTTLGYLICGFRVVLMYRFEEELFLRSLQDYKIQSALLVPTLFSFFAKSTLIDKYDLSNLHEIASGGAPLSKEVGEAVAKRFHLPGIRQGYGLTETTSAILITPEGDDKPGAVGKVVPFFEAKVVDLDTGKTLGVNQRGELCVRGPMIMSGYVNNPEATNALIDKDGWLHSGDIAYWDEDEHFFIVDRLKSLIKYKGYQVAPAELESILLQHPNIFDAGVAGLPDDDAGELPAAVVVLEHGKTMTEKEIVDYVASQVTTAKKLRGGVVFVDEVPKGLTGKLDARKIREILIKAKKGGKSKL
# Sequence of Glucagon-like peptide 1 receptor (Homo sapiens) (P43220 whole entry, looked up): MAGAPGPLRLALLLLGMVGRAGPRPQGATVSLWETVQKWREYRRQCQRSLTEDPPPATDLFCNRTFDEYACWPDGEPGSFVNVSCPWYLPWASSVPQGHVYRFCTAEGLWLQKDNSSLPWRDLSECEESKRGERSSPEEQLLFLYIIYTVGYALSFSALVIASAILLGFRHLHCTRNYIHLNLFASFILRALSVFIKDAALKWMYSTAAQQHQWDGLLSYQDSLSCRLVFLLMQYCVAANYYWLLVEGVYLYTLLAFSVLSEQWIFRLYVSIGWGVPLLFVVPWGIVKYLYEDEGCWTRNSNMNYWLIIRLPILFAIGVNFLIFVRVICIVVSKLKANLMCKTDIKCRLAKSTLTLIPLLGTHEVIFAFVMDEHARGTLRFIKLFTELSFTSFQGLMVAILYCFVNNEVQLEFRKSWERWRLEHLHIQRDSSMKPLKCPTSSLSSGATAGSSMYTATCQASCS
# Sequence of Glutaminase kidney isoform, mitochondrial (Homo sapiens) (O94925 whole entry, looked up, canonical isoform): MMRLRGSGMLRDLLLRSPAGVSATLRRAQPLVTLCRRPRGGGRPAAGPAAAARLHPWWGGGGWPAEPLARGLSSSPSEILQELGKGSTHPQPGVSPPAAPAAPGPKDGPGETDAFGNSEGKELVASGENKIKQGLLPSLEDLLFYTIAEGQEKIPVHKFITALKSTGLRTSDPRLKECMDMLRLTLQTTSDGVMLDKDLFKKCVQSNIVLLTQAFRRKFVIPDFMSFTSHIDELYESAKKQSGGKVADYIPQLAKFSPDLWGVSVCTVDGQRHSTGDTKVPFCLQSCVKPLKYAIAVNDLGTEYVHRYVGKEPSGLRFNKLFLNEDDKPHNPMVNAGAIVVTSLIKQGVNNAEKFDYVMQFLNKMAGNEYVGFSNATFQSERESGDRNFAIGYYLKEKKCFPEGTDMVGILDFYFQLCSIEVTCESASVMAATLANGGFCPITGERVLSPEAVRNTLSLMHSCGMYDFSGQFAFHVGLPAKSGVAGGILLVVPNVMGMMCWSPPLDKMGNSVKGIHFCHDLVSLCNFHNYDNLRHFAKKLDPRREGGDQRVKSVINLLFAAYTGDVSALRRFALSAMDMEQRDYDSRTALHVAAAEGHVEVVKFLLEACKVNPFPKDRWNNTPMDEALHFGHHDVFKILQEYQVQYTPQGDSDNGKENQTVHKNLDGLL
smiles,measurement,setting,value
ClC1=C(Cl)[C@]2(Cl)[C@@H]3[C@@H]4C[C@@H]([C@H]5O[C@@H]45)[C@@H]3[C@@]1(Cl)C2(Cl)Cl,Potency,[1],inactive
same,Potency,[2],54.5 µM (active)
same,activation,[3],-1.42% (inactive)
same,activation,[4],5.88% (inactive)
O=C(O)c1cc(Oc2ccc(C(F)(F)F)cc2Cl)ccc1[N+](=O)[O-],Potency,[1],inactive
same,Potency,[2],inactive
same,activation,[4],-1.27% (inactive)
C=CCC1=C(C)C(OC(=O)C2C(C=C(C)C)C2(C)C)CC1=O (stereo not given),Potency,[1],inactive
same,activation,[3],1.22% (inactive)
same,activation,[4],0.983% (inactive) and 2.07% (inactive)
NCCc1c[nH]c2ccccc12,Potency,[5],inactive
same,outcome,[6],inactive
same,outcome,[7],inactive
same,outcome,[8],inactive
NC(CCP(=O)(O)O)C(=O)O (stereo not given),Potency,[5],inactive
same,outcome,[6],inactive
same,outcome,[7],inactive
same,outcome,[8],inactive
same,Potency,[9],inactive
NCc1cc(=O)[nH]o1,Potency,[5],inactive
same,outcome,[6],inactive
same,outcome,[7],inactive
same,outcome,[8],inactive
same,Potency,[9],inactive
Cn1cnc(CCN)c1,Potency,[5],inactive
same,outcome,[6],inactive
same,outcome,[7],inactive
same,outcome,[8],inactive
same,Potency,[9],inactive
CC(Cc1ccc(O)cc1)NCC(O)c1cc(O)cc(O)c1 (stereo not given),Potency,[5],4.47 µM (active)
same,outcome,[6],inactive
same,outcome,[8],inactive
same,Potency,[9],inactive
O=C(O)[C@@H]1CCN1,Potency,[5],inactive
same,outcome,[6],inactive
same,outcome,[7],inactive
same,outcome,[8],inactive
same,Potency,[9],inactive
O=C(O)CC[N+](=O)[O-],Potency,[5],inactive
same,outcome,[6],inactive
same,outcome,[7],inactive
same,outcome,[8],inactive
same,Potency,[9],inactive
CNCCc1ccc(O)c(O)c1,Potency,[5],inactive
same,outcome,[6],inactive
same,outcome,[8],inactive
same,Potency,[9],0.13 µM (active)
O=C(O)Cc1cnc[nH]1,Potency,[5],inactive
same,outcome,[6],inactive
same,outcome,[7],inactive
same,outcome,[8],inactive
same,Potency,[9],inactive
C[C@]12CCC3C(CC[C@H]4C[C@H](O)CC[C@]34C)C1CC[C@@H]2C(=O)CO (stereo not given in full),Potency,[5],inactive
same,outcome,[6],inactive
same,outcome,[7],inactive
same,outcome,[8],inactive
same,Potency,[9],inactive
CC(C)Oc1cccnc1N(C)C1CCN(Cc2ccccc2)CC1,Potency,[5],inactive
same,outcome,[6],inactive
same,outcome,[7],inactive
same,outcome,[8],inactive
same,Potency,[9],inactive
c1ccc2sc(C3(N4CCCCC4)CCCCC3)cc2c1,Potency,[5],inactive
same,outcome,[6],inactive
same,outcome,[7],inactive
same,outcome,[8],inactive
same,Potency,[9],inactive
C#CCOC(=O)C1=CCCN(C)C1,Potency,[5],inactive
same,outcome,[6],inactive
same,outcome,[7],inactive
same,outcome,[8],inactive
same,Potency,[9],inactive
C[C@@H]1O[C@H](C[N+](C)(C)C)C[C@H]1O,Potency,[5],inactive
same,outcome,[6],inactive
same,outcome,[7],inactive
same,outcome,[8],inactive
same,Potency,[9],inactive
S=C(NC1CCCCC1)N1CCC(c2cnc[nH]2)CC1,Potency,[5],inactive
same,outcome,[6],inactive
same,outcome,[7],inactive
same,outcome,[8],inactive
same,Potency,[9],inactive
Oc1ccc2c3c1O[C@H]1c4[nH]c5c(c4C[C@@]4(O)[C@@H](C2)N(CC2CC2)CC[C@]314)C[C@@]1(O)[C@H]2Cc3ccc(O)c4c3[C@@]1(CCN2CC1CC1)[C@H]5O4,Potency,[5],12.6 µM (active)
same,outcome,[6],inactive
same,outcome,[7],inactive
same,outcome,[8],inactive
same,Potency,[9],inactive
COc1ccc2c(c[n+](C)c3c4cc5c(cc4ccc23)OCO5)c1OC,Potency,[5],3.16 µM (active)
same,outcome,[6],inactive
same,outcome,[7],inactive
same,Potency,[9],inactive
same,Potency,[10],23.5 µM (active)
same,viability (% of control),[11],3.33%
same,"viability, percent of control",[12],4.88%
same,Potency,[13],2.96 µM (active)
NC(N)=NOCCC(N)C(=O)O (stereo not given),Potency,[5],inactive
same,outcome,[6],inactive
same,outcome,[7],inactive
same,outcome,[8],inactive
same,Potency,[9],inactive
CC1=NN=C(c2ccc(N)cc2)c2cc3c(cc2C1)OCO3,outcome,[6],inactive
same,outcome,[7],inactive
same,outcome,[8],inactive
same,Potency,[9],inactive
CNCCc1c[nH]c2ccc(O)cc12,outcome,[6],inactive
same,outcome,[7],inactive
same,outcome,[8],inactive
same,Potency,[9],inactive
O=C1CCCN1CC#CCN1CCCC1,Potency,[5],inactive
same,outcome,[6],inactive
same,outcome,[7],inactive
same,outcome,[8],inactive
same,Potency,[9],inactive
NC(CP(=O)(O)O)C(=O)O (stereo not given),Potency,[5],inactive
same,outcome,[6],inactive
same,outcome,[7],inactive
same,outcome,[8],inactive
same,Potency,[9],inactive
Clc1cnc(Oc2ccc(Oc3ncc(Cl)cc3Cl)cc2)c(Cl)c1,Potency,[5],inactive
same,outcome,[6],inactive
same,outcome,[7],inactive
same,outcome,[8],inactive
same,Potency,[9],inactive
same,activation,[3],-0.174% (inactive)
same,activation,[4],0.531% (inactive)
NC(=NCCC[C@H](N)C(=O)O)N[N+](=O)[O-],Potency,[5],inactive
same,outcome,[6],inactive
same,outcome,[7],inactive
same,outcome,[8],inactive
same,Potency,[9],inactive
